Common to all, as to design: scale not given: direction of the effect not stated beside the values
Test [1] has as its target Protein translocase subunit SecA (Escherichia coli (strain K12)) (UniProt P10408). The test is described as follows: Assay to Identify E. coli SecA ATPase Inhibitors. It is filed as functional. The note with it: 30 µM.
Test [2] deals with T1, Ubiquitin-activating enzyme e1, putative (Leishmania donovani (strain BPK282A1)) (UniProt E9BSI1).
T1 sequence (whole entry): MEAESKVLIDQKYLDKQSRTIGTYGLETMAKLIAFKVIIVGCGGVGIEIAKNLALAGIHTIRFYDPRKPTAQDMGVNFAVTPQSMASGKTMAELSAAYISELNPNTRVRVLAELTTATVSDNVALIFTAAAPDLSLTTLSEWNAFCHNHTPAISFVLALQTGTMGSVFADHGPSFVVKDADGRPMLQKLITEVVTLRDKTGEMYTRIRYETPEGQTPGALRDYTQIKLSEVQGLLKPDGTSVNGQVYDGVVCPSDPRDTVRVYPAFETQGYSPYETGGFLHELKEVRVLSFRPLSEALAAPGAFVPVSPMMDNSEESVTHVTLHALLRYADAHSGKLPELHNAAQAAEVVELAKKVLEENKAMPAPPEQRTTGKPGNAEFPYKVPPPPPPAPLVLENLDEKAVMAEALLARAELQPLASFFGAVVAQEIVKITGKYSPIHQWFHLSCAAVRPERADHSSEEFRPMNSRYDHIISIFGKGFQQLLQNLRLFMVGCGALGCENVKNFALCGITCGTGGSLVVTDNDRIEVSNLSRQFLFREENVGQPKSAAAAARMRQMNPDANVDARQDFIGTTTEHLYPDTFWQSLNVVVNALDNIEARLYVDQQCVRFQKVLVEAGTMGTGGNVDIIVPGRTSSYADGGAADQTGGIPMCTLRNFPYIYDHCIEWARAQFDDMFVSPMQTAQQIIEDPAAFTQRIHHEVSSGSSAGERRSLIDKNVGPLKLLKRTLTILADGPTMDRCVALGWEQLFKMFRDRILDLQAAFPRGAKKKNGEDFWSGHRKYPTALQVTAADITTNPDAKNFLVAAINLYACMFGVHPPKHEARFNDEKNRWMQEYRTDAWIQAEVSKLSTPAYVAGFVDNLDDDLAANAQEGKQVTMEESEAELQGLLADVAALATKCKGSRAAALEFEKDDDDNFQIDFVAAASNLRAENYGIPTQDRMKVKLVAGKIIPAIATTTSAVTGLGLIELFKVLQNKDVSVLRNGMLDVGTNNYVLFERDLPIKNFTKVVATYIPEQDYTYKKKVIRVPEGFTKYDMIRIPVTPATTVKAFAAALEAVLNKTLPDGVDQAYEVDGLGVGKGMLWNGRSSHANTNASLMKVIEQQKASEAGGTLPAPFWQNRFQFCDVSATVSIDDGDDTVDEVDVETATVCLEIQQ
Put plainly: Leishmania donovani Ubiquitin Activating Enzyme (LdE1). It counts as functional. The note with it: 30 µM.

For test [3], the target named is AMP-activated protein kinase, AMPK (Homo sapiens) (UniProt P54646+O43741+P54619+Q9UGJ0+Q9Y478+Q13131+Q9UGI9). Put plainly: AMP-dependent Kinase enzyme assay. An in vitro enzyme assay that detects ADP turnover that is directly proportional to AMPK activity. This uses naive AMPK that is activated during the assay with MK-8722. It is filed as functional. The settings on record: 30 µM.

Test [4] addresses Sialic acid-binding Ig-like lectin 9 (Homo sapiens) (UniProt Q9Y336). Put plainly: Hs-Siglec9 ALPHAscreen SOP 20170721. The note with it: 10 µM. (Alpha assays give light when donor and acceptor beads are brought close together.)
In another test the test system is Trypanosoma cruzi. Put plainly: Trypanosoma cruzi phosphomannomutase and mannose-1-phosphate guanylyltransferase assay. The note with it: 10 µM. It is filed as functional.
In test [5] the target is T2, Arginase-2, mitochondrial (Homo sapiens) (UniProt P78540).
T2 sequence (whole entry): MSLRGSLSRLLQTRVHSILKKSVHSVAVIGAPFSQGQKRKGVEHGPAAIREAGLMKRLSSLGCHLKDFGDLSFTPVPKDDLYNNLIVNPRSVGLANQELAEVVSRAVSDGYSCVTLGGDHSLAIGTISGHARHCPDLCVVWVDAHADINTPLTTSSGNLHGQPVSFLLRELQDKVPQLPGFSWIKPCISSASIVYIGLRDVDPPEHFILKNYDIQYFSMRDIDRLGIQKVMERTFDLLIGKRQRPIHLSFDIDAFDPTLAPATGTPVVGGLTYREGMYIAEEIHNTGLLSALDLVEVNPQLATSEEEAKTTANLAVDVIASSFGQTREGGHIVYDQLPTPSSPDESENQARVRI
The test is described as follows: in vitro enzyme assay to detect the production of urea directly proportional to the activity of Arginase II. Further: in the data most compounds retested in dose-response had high values. It is filed as functional. The settings on record: 33.3 µM.

For test [6], the target named is T3, Proteasome subunit beta (Trypanosoma cruzi) (UniProt O96673).
T3 sequence (whole entry): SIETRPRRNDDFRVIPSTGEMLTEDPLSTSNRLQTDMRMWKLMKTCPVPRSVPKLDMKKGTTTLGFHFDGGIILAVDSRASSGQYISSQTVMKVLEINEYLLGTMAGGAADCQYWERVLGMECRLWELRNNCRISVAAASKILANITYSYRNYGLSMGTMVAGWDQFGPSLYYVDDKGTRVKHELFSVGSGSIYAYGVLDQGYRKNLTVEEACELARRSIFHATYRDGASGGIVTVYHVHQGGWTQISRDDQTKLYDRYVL
The test is described as follows: Trypanosoma cruzi proteasome chymotrypsin-like activity (TcProtChymo) assay. Further: in the data most compounds retested in dose-response had high values. It counts as functional. The note with it: 9.37 µM.

For another test, the species on record is Homo sapiens. The test is described as follows: To identify inhibition of the IFN signalling (Jak-Stat) pathway via expression of an eGFP reporter gene under the control of an IFN-stimulated response element (ISRE) containing MxA promoter. It counts as functional. The note with it: 30 µM. In general terms: In a reporter assay the amount or activity of a reporter protein is the signal.

In test [7] the target is T4, Tyrosyl-tRNA synthetase, putative (Trypanosoma cruzi (strain CL Brener)) (UniProt Q4DSP6).
T4 sequence (whole entry): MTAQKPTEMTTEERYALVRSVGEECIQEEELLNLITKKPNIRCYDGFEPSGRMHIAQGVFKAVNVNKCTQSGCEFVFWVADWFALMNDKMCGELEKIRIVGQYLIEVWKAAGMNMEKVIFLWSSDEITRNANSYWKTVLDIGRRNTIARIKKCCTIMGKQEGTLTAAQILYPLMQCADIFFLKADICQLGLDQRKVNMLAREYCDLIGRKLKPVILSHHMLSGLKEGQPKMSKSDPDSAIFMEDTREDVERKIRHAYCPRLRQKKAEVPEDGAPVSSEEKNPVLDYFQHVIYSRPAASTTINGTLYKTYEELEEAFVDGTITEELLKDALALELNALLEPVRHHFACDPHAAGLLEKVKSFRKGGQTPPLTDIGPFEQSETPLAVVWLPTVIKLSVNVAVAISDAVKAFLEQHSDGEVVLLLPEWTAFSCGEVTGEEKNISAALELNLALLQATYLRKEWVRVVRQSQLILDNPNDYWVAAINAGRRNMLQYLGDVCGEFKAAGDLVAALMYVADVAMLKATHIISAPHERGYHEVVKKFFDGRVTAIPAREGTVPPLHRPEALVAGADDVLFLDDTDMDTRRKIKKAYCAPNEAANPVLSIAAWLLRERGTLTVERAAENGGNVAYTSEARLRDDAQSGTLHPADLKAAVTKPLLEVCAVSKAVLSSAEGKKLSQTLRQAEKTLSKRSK
Put plainly: Trypanosoma cruzi tyrosyl tRNA synthetase (TcYRS) _High Tyrosine SOP. Further: in the data most compounds retested in dose-response had high values. It counts as functional. The settings on record: 30 µM.

Test [8] deals with T4, Tyrosyl-tRNA synthetase, putative (Trypanosoma cruzi (strain CL Brener)). The test is described as follows: Trypanosoma cruzi tyrosyl tRNA synthetase (TcYRS) SOP. It counts as functional. The note with it: 30 µM.
The target in test [9] is Chromo domain-containing protein 1 (Saccharomyces cerevisiae (strain ATCC 204508 / S288c) (Baker's yeast)) (UniProt P32657). The test is described as follows: ScCHD-1 Enzyme Inhibition Assay. Further: in the data most compounds retested in dose-response had high values. It is filed as functional. The note with it: 30 µM.
Chain of Chromo domain-containing protein 1 (Saccharomyces cerevisiae (strain ATCC 204508 / S288c) (Baker's yeast)) (P32657 whole entry, the tested form may be a part): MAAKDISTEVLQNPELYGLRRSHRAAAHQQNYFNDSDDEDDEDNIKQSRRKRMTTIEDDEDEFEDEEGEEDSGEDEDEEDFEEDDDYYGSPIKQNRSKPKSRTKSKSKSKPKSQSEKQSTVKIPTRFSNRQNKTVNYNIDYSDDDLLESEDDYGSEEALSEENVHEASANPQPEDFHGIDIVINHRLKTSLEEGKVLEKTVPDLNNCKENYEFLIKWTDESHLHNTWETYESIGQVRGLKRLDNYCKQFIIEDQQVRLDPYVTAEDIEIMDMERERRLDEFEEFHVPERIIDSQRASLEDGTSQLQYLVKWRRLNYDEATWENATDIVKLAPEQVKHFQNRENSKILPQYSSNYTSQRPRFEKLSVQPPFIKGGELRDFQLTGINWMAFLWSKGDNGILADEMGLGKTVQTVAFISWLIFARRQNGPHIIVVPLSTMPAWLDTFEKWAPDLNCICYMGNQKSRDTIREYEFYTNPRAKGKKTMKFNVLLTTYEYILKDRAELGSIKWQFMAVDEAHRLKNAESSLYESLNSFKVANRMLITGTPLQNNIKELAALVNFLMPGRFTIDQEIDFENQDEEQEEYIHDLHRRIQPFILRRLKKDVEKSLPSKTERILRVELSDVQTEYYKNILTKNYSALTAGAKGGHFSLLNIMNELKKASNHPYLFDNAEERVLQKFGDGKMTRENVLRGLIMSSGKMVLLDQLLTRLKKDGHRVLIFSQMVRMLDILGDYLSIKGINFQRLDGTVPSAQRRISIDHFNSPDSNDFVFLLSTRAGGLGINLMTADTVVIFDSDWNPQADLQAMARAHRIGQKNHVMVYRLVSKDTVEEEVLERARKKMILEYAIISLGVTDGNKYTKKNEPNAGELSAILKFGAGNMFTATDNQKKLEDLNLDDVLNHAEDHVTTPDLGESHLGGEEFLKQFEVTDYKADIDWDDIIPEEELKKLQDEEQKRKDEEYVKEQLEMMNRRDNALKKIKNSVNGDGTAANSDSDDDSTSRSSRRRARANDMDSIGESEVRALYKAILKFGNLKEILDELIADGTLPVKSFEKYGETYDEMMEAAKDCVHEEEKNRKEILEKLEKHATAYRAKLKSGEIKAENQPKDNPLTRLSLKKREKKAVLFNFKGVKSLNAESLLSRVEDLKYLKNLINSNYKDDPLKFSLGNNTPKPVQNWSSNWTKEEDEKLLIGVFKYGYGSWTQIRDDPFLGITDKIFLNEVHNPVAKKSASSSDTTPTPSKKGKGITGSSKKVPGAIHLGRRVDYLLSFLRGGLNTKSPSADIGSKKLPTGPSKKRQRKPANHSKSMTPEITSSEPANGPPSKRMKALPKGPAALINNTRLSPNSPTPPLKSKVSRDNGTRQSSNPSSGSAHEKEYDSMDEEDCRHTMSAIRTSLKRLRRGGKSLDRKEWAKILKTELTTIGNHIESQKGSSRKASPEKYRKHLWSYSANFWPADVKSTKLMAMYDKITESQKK

Structures are written as SMILES. For some of these results: Potency and affinity values are given separately.

Chain of Sialic acid-binding Ig-like lectin 9 (Homo sapiens) (Q9Y336 whole entry): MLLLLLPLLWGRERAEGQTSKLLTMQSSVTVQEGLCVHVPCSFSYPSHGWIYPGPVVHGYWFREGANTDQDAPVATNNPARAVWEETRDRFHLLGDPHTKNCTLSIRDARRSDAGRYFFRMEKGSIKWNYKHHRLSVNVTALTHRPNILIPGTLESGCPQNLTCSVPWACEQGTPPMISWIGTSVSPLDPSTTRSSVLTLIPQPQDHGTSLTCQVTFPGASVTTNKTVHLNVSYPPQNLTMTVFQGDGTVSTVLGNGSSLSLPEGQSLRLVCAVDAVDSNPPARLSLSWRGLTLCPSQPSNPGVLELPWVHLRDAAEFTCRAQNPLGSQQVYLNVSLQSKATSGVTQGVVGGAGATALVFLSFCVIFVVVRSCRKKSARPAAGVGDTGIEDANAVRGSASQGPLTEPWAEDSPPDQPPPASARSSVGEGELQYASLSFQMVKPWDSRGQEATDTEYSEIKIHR
Chain of Protein translocase subunit SecA (Escherichia coli (strain K12)) (P10408 whole entry): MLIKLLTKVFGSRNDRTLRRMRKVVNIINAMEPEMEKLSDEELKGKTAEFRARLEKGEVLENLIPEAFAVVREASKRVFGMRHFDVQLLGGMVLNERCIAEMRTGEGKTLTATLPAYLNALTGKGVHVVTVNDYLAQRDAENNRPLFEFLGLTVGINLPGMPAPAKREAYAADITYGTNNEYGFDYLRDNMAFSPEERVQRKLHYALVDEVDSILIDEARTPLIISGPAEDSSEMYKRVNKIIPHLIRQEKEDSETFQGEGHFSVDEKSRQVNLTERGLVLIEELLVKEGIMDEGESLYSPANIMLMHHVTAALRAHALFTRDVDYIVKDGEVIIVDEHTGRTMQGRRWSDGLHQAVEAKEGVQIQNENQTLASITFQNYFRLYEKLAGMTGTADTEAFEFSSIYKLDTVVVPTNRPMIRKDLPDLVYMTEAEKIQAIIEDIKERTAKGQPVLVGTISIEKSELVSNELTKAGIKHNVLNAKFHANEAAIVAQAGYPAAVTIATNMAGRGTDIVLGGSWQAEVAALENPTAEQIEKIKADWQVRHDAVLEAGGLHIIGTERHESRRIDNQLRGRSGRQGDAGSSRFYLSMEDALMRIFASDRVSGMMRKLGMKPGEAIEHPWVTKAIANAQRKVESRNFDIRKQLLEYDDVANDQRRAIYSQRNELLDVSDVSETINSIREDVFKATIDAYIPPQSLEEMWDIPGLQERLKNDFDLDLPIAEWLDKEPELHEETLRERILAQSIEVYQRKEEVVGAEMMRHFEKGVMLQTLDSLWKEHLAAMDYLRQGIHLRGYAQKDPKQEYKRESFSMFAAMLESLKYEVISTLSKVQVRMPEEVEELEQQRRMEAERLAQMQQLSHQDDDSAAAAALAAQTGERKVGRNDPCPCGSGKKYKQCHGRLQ

As for `COc1ccc(C2=CCN(C(=O)CN(C)CC(C)C#N)CC2)cc1` (stereo unspecified), the Percent Effect is -8.6% in [1]; -12.7% in [2]; -4.45% in [3]; 7.49% in [4]; 10.5% in the test with Trypanosoma cruzi; -6.84% in [5]. Moreover, the Percent Effect in [6] is 0.901%; in the test listed under Homo sapiens, 10.5%; in [7], 7.39%; in test [8] it was 13.9%; in [9] it was -8.15%.
Take `Cc1cnc(CNc2c(F)cccc2-n2cccn2)o1`: the Percent Effect was 3.66% in test [1]; 12.5% in test [2]; -4.76% in test [3]; 5.6% in test [4]; -8.46% in the test on Trypanosoma cruzi; 2.65% in test [5]. Also, the Percent Effect in test [6] amounted to 13.7%; in the test listed under Homo sapiens, 5.49%; in test [7] it was 4.21%; in test [8], 5.13%; in test [9], 101%.
As for `Cn1ncc2c(=O)[nH]c(CN3CCCC3CC3CCCCC3)nc21` (stereo unspecified), the Percent Effect was -1.58% in test [1]; 21.1% in [2]; -3.55% in test [3]; 4.78% in [4]; 3.83% with Trypanosoma cruzi; 0.719% in test [5]. The Percent Effect in test [6] was 6.85%; in the test listed under Homo sapiens, 17.1%; in [7], 6.4%; in [8], 25.9%; in [9], -8.17%.
As for `O=C1CCCN1Cc1ncn2c1CN(C(=O)c1cccc(F)c1)CCC2`, the Percent Effect is -0.833% in test [1]; 16.2% in test [2]; -2.98% in test [3]; 12% in test [4]; 3.42% with Trypanosoma cruzi; 20.6% in test [5]. In addition, the Percent Effect in test [6] was 13.3%; in the test listed under Homo sapiens it was 17.8%; in test [7], 8.6%; in test [8], 16.1%; in [9], -12.8%.
With `O=C(Nc1ccc(F)cc1)N1C[C@H]2CC[C@@H]1CN(Cc1cccnc1)C2`, the Percent Effect in test [1] was -3.11%; in test [2], 11%; in [3] it was 4.71%; in test [4], -2.61%; in the test with Trypanosoma cruzi, -2.15%; in test [5], 4.54%. Moreover, the Percent Effect was 13.3% in test [6]; 9.03% in the test filed under Homo sapiens; 10.8% in test [7]; 20% in test [8]; -5.73% in [9].
With `O=C(NCC1CC1)C1CN(C(=O)c2cccc(Cl)c2)CC12CCOCC2` (stereo unspecified), the Percent Effect in [1] was 1.58%; in test [2] it was 10.4%; in test [3] it was 52.3%; in test [4], -13.8%; with Trypanosoma cruzi, -9.37%; in test [5] it was 5.81%. Also, the Percent Effect in [6] is 16.4%; in the test listed under Homo sapiens it was 12.4%; in [7] it was 2.12%; in [8] it was -8.97%; in test [9] it was -9.61%.
`CCCn1[nH]cc/c1=N\C(=O)CN1CCc2c(nc(C(C)C)n2C)C1`: the Percent Effect in test [1] was -0.801%; in test [2], 20.8%; in test [3], -5.35%; in test [4], -15.6%; in the test with Trypanosoma cruzi, -2.06%; in [5] it was -4.84%. For the same compound, the Percent Effect is 11.6% in [6]; 18.7% in the test listed under Homo sapiens; 8.57% in [7]; 23.5% in [8]; -19.2% in test [9].
On to `O=C(CCc1cccs1)N1CCC(N2CCNC2=O)CC1`, for which the Percent Effect in [1] is -2.57%; in test [2], 23.4%; in test [3], -4.07%; in test [4], -12.7%; in the test on Trypanosoma cruzi, 3.23%; in test [5] it was -1.05%. Besides, the Percent Effect in [6] was 18.5%; in the test filed under Homo sapiens it was -5.88%; in test [7], 7.62%; in [8], 25.9%; in test [9] it was -19.5%.
For the compound `Cn1cccc1C(=O)N1CCc2ncnc(N3CCCC3)c2CC1`, the Percent Effect in test [1] is -4.32%; in test [2] it was 5.33%; in test [3], 8.28%; in test [4], 2.39%; in the test on Trypanosoma cruzi, 4.13%; in test [5] it was -4.43%. The Percent Effect was -0.264% in test [6]; 8.45% in the test filed under Homo sapiens; 5.32% in test [7]; 11.5% in test [8]; -2.07% in [9].
In the case of `Cc1cccc(-c2noc(CN3CCC(N4CCNC4=O)CC3)n2)c1`, the Percent Effect in test [1] is -6.31%; in [2], 13%; in test [3], 4.11%; in [4] it was 4.47%; with Trypanosoma cruzi, 0.374%; in test [5], -1.78%. Besides, the Percent Effect in test [6] is -2.2%; in the test filed under Homo sapiens, 21.5%; in test [7], 7.77%; in test [8] it was 12.2%; in test [9], -3.52%.
For the compound `CCc1ccccc1C(=O)N1CCN(S(C)(=O)=O)[C@@H](C)C1`, the Percent Effect in [1] amounted to 2.08%; in test [2] it was 2.74%; in [3], 0.603%; in test [4], 7.54%; with Trypanosoma cruzi it was 5.09%; in test [5], 3.18%. Also, the Percent Effect was 8.34% in test [6]; -4.78% in the test filed under Homo sapiens; 1.07% in test [7]; 0% in [8]; -1.37% in test [9].

The values are drawn from ChEMBL document CHEMBL3988442, “University of Dundee, Small-Polar-MMV Screening Library” (2021).
